The results in this text go back to PubChem BioAssay (NCI).

Among the test systems are NCI-H23 lung; NCI-H226 lung; NCI-H322M lung; HOP-62 NSCLC; NCI-H460 lung; HOP-92 NSCLC; NCI-H522 lung; A549/ATCC NSCLC; 786-0 renal; COLO 205 colon; DU-145 prostate; K-562 leukemia; MALME-3M melanoma; MDA-MB-231 breast; RXF 393 renal; SF-268 CNS; SF-295 CNS; SF-539 CNS; UACC-257 melanoma; M14 melanoma.
Holding throughout (assay): NCI-60 one-dose screen, 48 h (100 = growth as untreated, 0 = no growth, -100 = all killed)
Conditions in all cases: 10 µM unless noted

Compounds without any hit were thinned out: in the full panel of roughly 83,000, 20% have a hit.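 The test compound was applied at a single concentration to cells in 96-well plates for 48 hours, and percent growth was recorded.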 A number with no mark means an inactive call. Active and inactive are the calls of the source. The calls were made as follows: active = growth percent below 10; inactive = the rest.

As to `COP(=O)(OC)c1nnn(-c2cccc([N+](=O)[O-])c2)c1C`, the growth with NCI-H23 lung was 107%; in the assay on NCI-H226 lung it was 120%; in the assay on NCI-H322M lung, 114%; with HOP-62 NSCLC, 110%; in the assay on NCI-H460 lung it was 104%; in the assay on HOP-92 NSCLC it was 119%. The growth was 90.3% with NCI-H522 lung; 111% in the assay on A549/ATCC NSCLC; 103% in the assay with 786-0 renal; 122% in the assay with COLO 205 colon; 111% in the assay on DU-145 prostate; 102% with K-562 leukemia. The growth was 105% in the assay on MALME-3M melanoma; 113% in the assay on MDA-MB-231 breast; 118% with RXF 393 renal; 98.2% in the assay with SF-268 CNS; 111% in the assay on SF-295 CNS; 93.3% with SF-539 CNS. Further, the growth in the assay with UACC-257 melanoma is 105%; with M14 melanoma it was 104%.

With `CCCCNC1=C(OCC)C(=O)c2ccccc2C1=O`, the growth in the assay with NCI-H23 lung is 83.5%; in the assay with NCI-H226 lung, 105%; in the assay on NCI-H322M lung, 103%; with HOP-62 NSCLC, 125%; in the assay with NCI-H460 lung it was 92.6%; with HOP-92 NSCLC, 74.5%. The growth is 98.4% in the assay on NCI-H522 lung; 99.2% in the assay with A549/ATCC NSCLC; 94.8% in the assay on 786-0 renal; 116% with COLO 205 colon; 104% in the assay with DU-145 prostate; 126% with K-562 leukemia. In addition, the growth with MALME-3M melanoma is 121%; in the assay with MDA-MB-231 breast, 98.9%; with RXF 393 renal it was 92.8%; in the assay on SF-268 CNS, 97.3%; in the assay with SF-295 CNS, 103%; with SF-539 CNS it was 112%. In addition, the figures for the growth in the assay with UACC-257 melanoma and in the assay on M14 melanoma were 95.7% and 95.5%, respectively.

Regarding `COc1ncc2cc1NS(=O)(=O)c1cccc(c1)C(=O)NCC1=CC=C(S1)c1ncnc3c1SC2=C3C`, the growth with NCI-H23 lung was 10.6%; with NCI-H226 lung, -30.4% (active); with NCI-H322M lung, -65.4% (active); with HOP-62 NSCLC it was 4.4% (active); with NCI-H460 lung it was 2.61% (active); with HOP-92 NSCLC, -17.5% (active). Further, the growth with NCI-H522 lung is 4.2% (active); in the assay with A549/ATCC NSCLC it was 1.4% (active); in the assay with 786-0 renal it was -23.8% (active); with COLO 205 colon it was -35.5% (active); in the assay with DU-145 prostate, 9.14% (active); in the assay on K-562 leukemia it was 4.66% (active). Moreover, the growth with MALME-3M melanoma was -39.2% (active); in the assay on MDA-MB-231 breast it was 10.9%; in the assay with RXF 393 renal it was -62.8% (active); in the assay with SF-268 CNS, 0.0661% (active); in the assay on SF-295 CNS, -21.6% (active); with SF-539 CNS it was -55.3% (active). Also, the growth in the assay on UACC-257 melanoma is -1.33% (active); in the assay with M14 melanoma it was -43.9% (active).

For the compound `CC(C)c1ccc(-n2c(=S)[nH]c3sc4c(c3c2=O)CCC(=O)C4)cc1`, the growth in the assay with NCI-H23 lung is 36.2%; with NCI-H226 lung, 84.9%; in the assay on NCI-H322M lung, 78%; with HOP-62 NSCLC, 33.9%; with NCI-H460 lung, 30.3%; in the assay on HOP-92 NSCLC, -6.71% (active). Besides, the growth with NCI-H522 lung is 6.26% (active); with A549/ATCC NSCLC, 71.1%; with 786-0 renal it was 102%; in the assay with COLO 205 colon, 92.7%; in the assay on DU-145 prostate, 104%; in the assay on K-562 leukemia, 56.7%. Besides, the growth is 88.7% with MALME-3M melanoma; 68.3% in the assay with MDA-MB-231 breast; 48.9% with RXF 393 renal; 28.7% in the assay with SF-268 CNS; 21.1% in the assay with SF-295 CNS; 23.3% with SF-539 CNS. The growth in the assay on UACC-257 melanoma is 75.3%; in the assay on M14 melanoma it was 60.4%.

As to `N#Cc1c(-c2ccccc2)nc2c(c(-c3ccccc3)nn2-c2ccccc2)c1-c1ccc(N2CCOCC2)cc1`, the growth with NCI-H23 lung is 96.9%; in the assay on NCI-H226 lung it was 92.7%; with NCI-H322M lung, 92.3%; in the assay with HOP-62 NSCLC, 95.3%; with NCI-H460 lung, 92.5%; with HOP-92 NSCLC it was 85.8%. Besides, the growth in the assay with NCI-H522 lung is 92%; in the assay on A549/ATCC NSCLC it was 77.2%; in the assay on 786-0 renal, 86.3%; with COLO 205 colon, 79.6%; in the assay on DU-145 prostate, 91.5%; with K-562 leukemia, -20% (active). The growth was 104% in the assay with MALME-3M melanoma; 97.3% in the assay with MDA-MB-231 breast; 95% in the assay with RXF 393 renal; 104% in the assay on SF-268 CNS; 107% in the assay with SF-295 CNS; 93.7% in the assay with SF-539 CNS. Also, the results for the growth in the assay with UACC-257 melanoma and with M14 melanoma were 101% and 92.3%, respectively.

For the compound `N=c1sc(Cc2cc(Cl)ccc2Cl)cn1CC(=O)c1ccccc1`, the growth was 68.4% in the assay with NCI-H23 lung; 66.3% in the assay on NCI-H226 lung; 56.4% in the assay with NCI-H322M lung; 74.6% with HOP-62 NSCLC; 20.3% in the assay with NCI-H460 lung; 51.2% in the assay on HOP-92 NSCLC. Besides, the growth was 39.8% in the assay on NCI-H522 lung; 30% in the assay on A549/ATCC NSCLC; 78.4% with 786-0 renal; 72.1% with COLO 205 colon; 68.7% in the assay on DU-145 prostate; 17% in the assay on K-562 leukemia. Besides, the growth with MALME-3M melanoma was 44.6%; in the assay on MDA-MB-231 breast, 54.9%; in the assay with RXF 393 renal it was 77.1%; in the assay with SF-268 CNS, 58.9%; in the assay on SF-295 CNS, 57.3%; with SF-539 CNS, 64.1%. Besides, the growth was 60.3% with UACC-257 melanoma and 21.1% in the assay on M14 melanoma.

With `COc1cc(C(=O)c2c(-c3ccccc3)oc3c(OC)cccc23)cc(OC)c1O`, the growth was 34% with NCI-H23 lung; -0.617% (active) in the assay on NCI-H226 lung; 56.2% with NCI-H322M lung; 31.8% in the assay with HOP-62 NSCLC; 3.99% (active) in the assay with NCI-H460 lung; 34.9% in the assay with HOP-92 NSCLC. In addition, the growth was 13.1% in the assay on NCI-H522 lung; 20.2% in the assay with A549/ATCC NSCLC; 33.4% in the assay with 786-0 renal; 7.65% (active) in the assay with COLO 205 colon; 23% in the assay on DU-145 prostate; 13.4% in the assay on K-562 leukemia. Moreover, the growth in the assay on MALME-3M melanoma is 47.4%; in the assay with MDA-MB-231 breast, 17%; in the assay with RXF 393 renal, -6.63% (active); in the assay with SF-268 CNS, 46.5%; in the assay with SF-295 CNS, 2.85% (active); with SF-539 CNS it was -13.2% (active). Moreover, the growth in the assay on UACC-257 melanoma is 71.4%; in the assay with M14 melanoma, 16.3%.

Regarding `Oc1c(I)cc(-c2nc3ccccc3s2)cc1CN(Cc1ccccn1)Cc1ccccn1`, the growth in the assay with NCI-H23 lung is 18.3%; in the assay with NCI-H226 lung, 10.5%; in the assay with NCI-H322M lung, 15.9%; in the assay on HOP-62 NSCLC, 15.7%; in the assay on NCI-H460 lung it was 1.59% (active); with HOP-92 NSCLC, 0.23% (active). The growth is 4.12% (active) in the assay on NCI-H522 lung; 4.74% (active) in the assay with A549/ATCC NSCLC; 2.78% (active) in the assay on 786-0 renal; 14.3% in the assay with COLO 205 colon; 28.1% in the assay on DU-145 prostate; 13.1% with K-562 leukemia. Besides, the growth is 11.5% with MALME-3M melanoma; 34.9% with MDA-MB-231 breast; 33.3% in the assay on RXF 393 renal; 20.8% in the assay with SF-268 CNS; 18.5% in the assay on SF-295 CNS; 4.13% (active) in the assay on SF-539 CNS. Moreover, the growth in the assay with UACC-257 melanoma is 0.435% (active); with M14 melanoma, -27.5% (active).
